For three molecules, inhibition results are on record in ChEMBL document CHEMBL1961873, “Compounds: GSK PKIS; Assays: Nanosyn kinase panel” (2012).

Assay [1] concerns the target T1, Serine/threonine-protein kinase Nek9 (Homo sapiens) (UniProt Q8TD19).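 Note: each value is a mean percent inhibition of NEK9.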
T1 sequence (whole entry): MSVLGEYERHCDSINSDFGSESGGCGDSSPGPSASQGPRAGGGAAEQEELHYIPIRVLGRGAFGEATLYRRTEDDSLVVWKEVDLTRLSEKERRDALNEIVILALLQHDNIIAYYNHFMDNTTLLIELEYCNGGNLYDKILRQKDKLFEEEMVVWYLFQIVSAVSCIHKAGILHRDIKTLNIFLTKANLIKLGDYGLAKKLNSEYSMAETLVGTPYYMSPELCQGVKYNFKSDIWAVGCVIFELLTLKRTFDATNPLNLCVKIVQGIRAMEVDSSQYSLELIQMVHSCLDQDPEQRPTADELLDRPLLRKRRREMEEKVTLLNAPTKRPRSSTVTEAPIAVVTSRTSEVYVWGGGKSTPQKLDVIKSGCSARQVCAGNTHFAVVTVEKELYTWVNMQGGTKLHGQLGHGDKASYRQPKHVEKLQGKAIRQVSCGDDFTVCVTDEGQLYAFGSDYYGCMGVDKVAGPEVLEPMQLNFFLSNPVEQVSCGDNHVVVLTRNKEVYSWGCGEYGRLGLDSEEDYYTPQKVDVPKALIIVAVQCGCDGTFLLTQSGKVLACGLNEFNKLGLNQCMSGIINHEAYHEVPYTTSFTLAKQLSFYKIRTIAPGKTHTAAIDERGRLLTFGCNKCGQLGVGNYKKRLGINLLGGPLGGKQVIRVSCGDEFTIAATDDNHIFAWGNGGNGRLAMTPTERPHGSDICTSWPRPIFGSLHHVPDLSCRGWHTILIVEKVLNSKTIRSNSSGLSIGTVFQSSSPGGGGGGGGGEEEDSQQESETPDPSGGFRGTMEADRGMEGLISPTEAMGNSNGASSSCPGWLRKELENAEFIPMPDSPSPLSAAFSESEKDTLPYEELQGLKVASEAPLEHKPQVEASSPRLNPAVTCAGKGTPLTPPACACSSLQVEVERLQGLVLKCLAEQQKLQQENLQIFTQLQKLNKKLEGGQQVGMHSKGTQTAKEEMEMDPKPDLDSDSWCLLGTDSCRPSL
Particulars: at 1 µM.

Assay [2] addresses Serine/threonine-protein kinase PLK1 (Homo sapiens) (UniProt P53350). The note with it: at 0.1 µM.
For assay [3] the target is unchanged. Particulars: at 1 µM.
The target of assay [4] is T2, Dual specificity protein kinase TTK (Homo sapiens) (UniProt P33981).
T2 sequence (whole entry): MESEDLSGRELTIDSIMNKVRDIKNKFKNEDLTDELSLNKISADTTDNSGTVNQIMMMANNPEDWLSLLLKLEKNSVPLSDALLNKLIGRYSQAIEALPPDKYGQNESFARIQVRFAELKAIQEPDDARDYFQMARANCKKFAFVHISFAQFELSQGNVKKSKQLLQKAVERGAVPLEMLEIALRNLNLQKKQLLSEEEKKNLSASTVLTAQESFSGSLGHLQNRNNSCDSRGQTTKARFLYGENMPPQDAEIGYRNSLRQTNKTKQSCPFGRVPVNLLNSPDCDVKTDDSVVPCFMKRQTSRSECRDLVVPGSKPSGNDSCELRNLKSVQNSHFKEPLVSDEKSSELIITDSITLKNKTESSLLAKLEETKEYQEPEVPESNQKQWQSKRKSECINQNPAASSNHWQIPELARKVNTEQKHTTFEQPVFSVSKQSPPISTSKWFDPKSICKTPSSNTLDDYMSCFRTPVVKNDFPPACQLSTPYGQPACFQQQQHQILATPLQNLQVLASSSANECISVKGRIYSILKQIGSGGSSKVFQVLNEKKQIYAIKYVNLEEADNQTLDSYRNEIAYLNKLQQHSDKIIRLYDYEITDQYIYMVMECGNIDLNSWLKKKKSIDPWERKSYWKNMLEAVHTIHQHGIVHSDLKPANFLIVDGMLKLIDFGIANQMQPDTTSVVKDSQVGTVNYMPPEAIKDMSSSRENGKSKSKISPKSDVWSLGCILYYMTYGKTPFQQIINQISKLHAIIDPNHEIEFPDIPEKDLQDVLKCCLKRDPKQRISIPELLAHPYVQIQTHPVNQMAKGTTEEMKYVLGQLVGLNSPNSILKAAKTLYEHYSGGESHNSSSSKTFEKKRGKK
Particulars: at 0.1 µM.

The test system of assay [5] is T3, Receptor-type tyrosine-protein kinase FLT3 (Homo sapiens), P36888 [D835Y].
T3 sequence (whole entry): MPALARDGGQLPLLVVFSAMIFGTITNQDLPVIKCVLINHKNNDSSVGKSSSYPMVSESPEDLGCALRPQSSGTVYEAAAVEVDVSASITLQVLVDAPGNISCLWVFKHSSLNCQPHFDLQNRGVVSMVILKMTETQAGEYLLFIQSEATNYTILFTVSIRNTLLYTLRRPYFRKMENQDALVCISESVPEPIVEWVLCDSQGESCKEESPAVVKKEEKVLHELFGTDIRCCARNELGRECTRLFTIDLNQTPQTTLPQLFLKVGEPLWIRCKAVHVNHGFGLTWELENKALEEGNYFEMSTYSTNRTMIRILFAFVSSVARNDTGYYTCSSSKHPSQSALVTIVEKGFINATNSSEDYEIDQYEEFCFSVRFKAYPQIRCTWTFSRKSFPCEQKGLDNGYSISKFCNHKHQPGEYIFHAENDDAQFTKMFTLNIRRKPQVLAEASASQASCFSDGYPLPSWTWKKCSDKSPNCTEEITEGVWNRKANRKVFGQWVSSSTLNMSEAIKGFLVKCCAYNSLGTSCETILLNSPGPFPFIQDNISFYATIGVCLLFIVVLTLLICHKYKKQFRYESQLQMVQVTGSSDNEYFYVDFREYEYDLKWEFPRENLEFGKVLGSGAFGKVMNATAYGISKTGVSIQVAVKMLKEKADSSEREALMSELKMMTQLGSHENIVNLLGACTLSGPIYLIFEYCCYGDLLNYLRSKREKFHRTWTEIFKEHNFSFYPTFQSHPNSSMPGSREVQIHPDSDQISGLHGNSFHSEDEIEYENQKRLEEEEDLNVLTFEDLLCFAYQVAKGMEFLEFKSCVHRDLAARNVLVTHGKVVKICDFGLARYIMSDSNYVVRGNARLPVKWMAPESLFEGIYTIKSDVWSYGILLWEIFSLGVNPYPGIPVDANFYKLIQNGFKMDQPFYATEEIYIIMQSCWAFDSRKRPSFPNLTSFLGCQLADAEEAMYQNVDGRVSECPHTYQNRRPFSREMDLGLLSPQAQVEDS
Particulars: at 1 µM.

In assay [6] the target is Vascular endothelial growth factor receptor 3 (Homo sapiens) (UniProt P35916). Particulars: at 0.1 µM.
Vascular endothelial growth factor receptor 3 (Homo sapiens), sequence (P35916 whole entry): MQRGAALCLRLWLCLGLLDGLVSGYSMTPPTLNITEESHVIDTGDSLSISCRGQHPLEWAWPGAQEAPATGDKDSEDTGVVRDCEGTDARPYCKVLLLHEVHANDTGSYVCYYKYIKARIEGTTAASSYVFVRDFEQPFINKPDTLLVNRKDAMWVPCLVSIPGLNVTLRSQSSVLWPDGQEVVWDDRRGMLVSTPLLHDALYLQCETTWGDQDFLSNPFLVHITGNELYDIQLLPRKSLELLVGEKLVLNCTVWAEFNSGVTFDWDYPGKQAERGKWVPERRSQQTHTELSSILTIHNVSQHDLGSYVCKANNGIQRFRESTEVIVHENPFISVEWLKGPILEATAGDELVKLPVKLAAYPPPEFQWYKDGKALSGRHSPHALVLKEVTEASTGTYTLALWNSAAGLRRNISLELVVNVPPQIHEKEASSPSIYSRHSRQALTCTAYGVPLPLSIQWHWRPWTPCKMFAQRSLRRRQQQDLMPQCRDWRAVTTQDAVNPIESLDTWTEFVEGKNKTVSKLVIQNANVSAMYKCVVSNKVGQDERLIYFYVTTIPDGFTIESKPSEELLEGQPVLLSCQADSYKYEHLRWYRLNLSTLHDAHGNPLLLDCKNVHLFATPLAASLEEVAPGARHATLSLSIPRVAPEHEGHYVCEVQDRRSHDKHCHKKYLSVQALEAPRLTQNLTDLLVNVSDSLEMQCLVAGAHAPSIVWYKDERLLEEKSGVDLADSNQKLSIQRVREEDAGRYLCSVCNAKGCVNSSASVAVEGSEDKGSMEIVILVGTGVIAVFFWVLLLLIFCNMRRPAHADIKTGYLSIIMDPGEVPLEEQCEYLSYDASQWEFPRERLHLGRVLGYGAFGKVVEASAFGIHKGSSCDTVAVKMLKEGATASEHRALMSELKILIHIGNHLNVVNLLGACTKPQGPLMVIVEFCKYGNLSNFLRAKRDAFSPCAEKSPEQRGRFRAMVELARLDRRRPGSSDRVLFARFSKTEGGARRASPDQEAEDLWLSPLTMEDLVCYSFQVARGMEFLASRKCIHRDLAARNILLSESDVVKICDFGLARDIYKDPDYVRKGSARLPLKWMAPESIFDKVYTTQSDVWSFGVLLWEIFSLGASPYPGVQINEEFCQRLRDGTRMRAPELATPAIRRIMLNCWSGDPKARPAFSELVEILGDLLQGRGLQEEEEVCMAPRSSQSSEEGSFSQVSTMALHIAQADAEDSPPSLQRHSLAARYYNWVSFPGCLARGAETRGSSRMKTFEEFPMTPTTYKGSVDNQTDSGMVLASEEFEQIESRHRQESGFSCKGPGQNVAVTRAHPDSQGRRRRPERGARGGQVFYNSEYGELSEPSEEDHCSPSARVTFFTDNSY
Assay [7] shares this target. Particulars: at 1 µM.
Assay [8] has as its target Macrophage colony-stimulating factor 1 receptor (Homo sapiens) (UniProt P07333). The note with it: at 0.1 µM.
The target is the same in assay [9]. Particulars: at 1 µM.
Assay [10] deals with Tyrosine-protein kinase Fyn (Homo sapiens) (UniProt P06241). The note with it: at 0.1 µM.
For assay [11] the target is unchanged. Particulars: at 1 µM.
Assay [12] has as its target Tyrosine-protein kinase HCK (Homo sapiens) (UniProt P08631). The note with it: at 0.1 µM.
The target is the same in assay [13]. The note with it: at 1 µM.
In assay [14] the target is Insulin-like growth factor 1 receptor (Homo sapiens) (UniProt P08069). The note with it: at 0.1 µM.
The target is the same in assay [15]. Particulars: at 1 µM.
The target in assay [16] is Insulin receptor (Homo sapiens) (UniProt P06213). Particulars: at 0.1 µM.
For assay [17] the target is unchanged. Particulars: at 1 µM.
In assay [18] the target is Insulin receptor-related protein (Homo sapiens) (UniProt P14616). The note with it: at 0.1 µM.
Insulin receptor-related protein (Homo sapiens), sequence (P14616 27-742 limits assumed): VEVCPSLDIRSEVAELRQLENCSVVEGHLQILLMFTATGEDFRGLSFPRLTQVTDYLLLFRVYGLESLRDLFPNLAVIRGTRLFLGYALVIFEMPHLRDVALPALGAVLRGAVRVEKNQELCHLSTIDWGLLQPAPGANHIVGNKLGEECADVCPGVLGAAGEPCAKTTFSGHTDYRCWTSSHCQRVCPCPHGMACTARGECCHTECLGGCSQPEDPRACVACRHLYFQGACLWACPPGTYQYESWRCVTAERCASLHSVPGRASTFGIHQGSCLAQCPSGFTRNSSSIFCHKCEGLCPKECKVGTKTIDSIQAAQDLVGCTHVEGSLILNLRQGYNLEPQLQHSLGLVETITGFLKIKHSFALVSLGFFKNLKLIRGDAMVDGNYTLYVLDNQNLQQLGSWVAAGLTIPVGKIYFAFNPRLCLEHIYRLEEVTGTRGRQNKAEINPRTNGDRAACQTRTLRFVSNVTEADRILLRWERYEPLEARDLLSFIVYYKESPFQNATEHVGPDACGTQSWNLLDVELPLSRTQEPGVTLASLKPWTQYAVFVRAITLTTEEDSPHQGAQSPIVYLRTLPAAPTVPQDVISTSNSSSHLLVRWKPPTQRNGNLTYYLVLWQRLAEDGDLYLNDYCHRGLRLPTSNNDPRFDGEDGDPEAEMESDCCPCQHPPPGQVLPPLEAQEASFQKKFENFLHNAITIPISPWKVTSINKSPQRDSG
Insulin receptor-related protein (Homo sapiens), sequence (P14616 747-1297 limits assumed): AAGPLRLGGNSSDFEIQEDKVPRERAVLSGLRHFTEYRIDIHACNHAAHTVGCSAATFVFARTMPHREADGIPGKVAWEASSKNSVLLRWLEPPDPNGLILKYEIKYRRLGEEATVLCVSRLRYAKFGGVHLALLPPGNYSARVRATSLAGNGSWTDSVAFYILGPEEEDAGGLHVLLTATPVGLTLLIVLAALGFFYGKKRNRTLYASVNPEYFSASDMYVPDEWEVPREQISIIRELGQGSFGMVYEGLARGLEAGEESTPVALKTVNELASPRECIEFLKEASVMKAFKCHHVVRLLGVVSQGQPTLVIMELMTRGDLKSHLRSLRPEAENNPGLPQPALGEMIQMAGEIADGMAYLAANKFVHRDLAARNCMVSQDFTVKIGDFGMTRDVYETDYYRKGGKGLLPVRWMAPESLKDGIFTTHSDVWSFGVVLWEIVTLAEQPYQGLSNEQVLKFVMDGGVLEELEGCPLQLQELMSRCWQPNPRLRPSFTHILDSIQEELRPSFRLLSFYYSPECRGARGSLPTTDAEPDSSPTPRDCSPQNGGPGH
The target is the same in assay [19]. Particulars: at 1 µM.
Assay [20] deals with T4, Tyrosine-protein kinase ITK/TSK (Homo sapiens) (UniProt Q08881).
T4 sequence (whole entry): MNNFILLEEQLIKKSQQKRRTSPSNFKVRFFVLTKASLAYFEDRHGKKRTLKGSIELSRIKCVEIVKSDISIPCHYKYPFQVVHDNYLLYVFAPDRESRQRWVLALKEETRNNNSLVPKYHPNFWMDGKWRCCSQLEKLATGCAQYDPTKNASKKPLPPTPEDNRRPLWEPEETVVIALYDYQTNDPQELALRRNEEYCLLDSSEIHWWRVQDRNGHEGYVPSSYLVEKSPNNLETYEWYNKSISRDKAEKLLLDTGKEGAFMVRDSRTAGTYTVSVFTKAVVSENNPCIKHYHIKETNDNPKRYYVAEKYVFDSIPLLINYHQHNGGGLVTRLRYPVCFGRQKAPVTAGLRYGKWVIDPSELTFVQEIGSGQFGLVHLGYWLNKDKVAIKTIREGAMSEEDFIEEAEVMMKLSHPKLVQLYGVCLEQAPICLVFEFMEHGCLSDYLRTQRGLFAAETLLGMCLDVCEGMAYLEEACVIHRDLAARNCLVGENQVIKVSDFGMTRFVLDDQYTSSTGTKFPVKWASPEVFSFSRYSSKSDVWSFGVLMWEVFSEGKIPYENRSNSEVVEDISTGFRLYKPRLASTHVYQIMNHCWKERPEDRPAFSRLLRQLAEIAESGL
The note with it: at 0.1 µM.

Macrophage colony-stimulating factor 1 receptor (Homo sapiens), sequence (P07333 whole entry): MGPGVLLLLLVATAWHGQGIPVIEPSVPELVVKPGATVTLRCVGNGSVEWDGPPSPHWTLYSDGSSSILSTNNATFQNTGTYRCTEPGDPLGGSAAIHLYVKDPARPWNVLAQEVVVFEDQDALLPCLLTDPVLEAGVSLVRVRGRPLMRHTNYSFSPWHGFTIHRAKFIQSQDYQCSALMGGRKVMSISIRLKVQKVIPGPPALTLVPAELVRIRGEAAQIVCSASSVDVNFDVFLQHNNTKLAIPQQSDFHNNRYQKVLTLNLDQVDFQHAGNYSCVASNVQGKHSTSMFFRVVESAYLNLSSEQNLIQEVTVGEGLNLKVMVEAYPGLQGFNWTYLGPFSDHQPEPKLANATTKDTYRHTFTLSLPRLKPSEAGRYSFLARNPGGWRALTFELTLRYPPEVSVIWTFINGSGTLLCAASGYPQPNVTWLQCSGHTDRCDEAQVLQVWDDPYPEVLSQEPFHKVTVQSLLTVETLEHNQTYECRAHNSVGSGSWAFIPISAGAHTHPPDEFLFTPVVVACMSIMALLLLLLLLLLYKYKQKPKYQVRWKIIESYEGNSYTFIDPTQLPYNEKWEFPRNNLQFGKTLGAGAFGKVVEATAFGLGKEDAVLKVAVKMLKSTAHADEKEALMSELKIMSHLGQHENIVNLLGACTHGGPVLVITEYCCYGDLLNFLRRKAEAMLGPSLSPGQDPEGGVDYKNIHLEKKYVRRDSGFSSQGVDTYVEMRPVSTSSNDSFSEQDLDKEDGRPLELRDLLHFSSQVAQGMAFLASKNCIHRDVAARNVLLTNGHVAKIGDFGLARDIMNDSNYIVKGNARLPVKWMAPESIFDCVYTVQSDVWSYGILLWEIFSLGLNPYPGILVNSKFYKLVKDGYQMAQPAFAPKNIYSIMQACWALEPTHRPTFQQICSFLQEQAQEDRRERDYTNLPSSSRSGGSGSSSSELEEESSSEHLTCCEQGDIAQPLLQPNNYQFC
Serine/threonine-protein kinase PLK1 (Homo sapiens), sequence (P53350 whole entry): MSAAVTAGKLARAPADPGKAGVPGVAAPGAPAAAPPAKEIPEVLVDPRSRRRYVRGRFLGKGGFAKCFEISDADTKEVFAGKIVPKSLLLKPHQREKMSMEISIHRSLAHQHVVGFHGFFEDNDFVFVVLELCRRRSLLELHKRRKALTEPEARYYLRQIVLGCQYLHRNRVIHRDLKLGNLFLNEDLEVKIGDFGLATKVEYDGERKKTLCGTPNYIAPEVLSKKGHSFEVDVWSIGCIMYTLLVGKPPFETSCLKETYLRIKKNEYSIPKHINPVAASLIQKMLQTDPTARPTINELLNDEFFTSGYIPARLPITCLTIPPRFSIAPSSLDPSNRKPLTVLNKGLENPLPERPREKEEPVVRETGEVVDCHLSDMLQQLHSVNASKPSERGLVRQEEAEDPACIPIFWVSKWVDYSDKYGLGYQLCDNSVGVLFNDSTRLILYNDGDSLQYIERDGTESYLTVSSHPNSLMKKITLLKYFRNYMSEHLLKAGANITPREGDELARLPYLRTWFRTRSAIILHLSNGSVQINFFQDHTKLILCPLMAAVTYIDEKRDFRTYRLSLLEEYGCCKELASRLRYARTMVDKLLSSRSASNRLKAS
Tyrosine-protein kinase HCK (Homo sapiens), sequence (P08631 2-526 limits assumed): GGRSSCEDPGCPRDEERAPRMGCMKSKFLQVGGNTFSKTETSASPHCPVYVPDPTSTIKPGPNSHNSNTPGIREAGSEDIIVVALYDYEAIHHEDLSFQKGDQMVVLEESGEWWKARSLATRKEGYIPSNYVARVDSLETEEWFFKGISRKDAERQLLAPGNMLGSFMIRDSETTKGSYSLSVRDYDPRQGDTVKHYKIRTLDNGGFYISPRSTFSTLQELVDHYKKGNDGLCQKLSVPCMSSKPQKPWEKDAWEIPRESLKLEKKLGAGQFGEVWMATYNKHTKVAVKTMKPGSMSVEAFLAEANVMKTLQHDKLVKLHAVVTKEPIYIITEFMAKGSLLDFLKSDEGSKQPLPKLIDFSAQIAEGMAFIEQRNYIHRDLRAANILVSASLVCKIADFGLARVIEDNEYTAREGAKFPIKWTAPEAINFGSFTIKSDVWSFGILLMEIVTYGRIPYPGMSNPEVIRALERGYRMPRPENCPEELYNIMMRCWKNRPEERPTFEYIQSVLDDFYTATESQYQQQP

In general, inhibition refers to the relative decrease from the control value, in per cent. With `CC(=O)Nc1cccc(C#Cc2cncnc2Nc2ccc(OCc3cccc(F)c3)c(Cl)c2)n1`, the inhibition in [1] is 2.5%; in assay [2] it was -3.77%; in assay [3], -3.29%; in assay [4], -1.68%; in [5] it was 2.36%; in assay [6] it was -1.2%. The inhibition in [7] was -2.96%; in [8], 0.5%; in assay [9] it was -0.39%; in assay [10], 1.08%; in [11], 2.69%; in [12] it was -0.02%. Also, the inhibition in [13] is 2.4%; in assay [14], -4.35%; in assay [15], -3.59%; in [16], -4.01%; in [17], -3.08%; in [18], -1.19%. For the same molecule, the figures for the inhibition in assay [19] and in [20] were 0% and -0.1%, respectively.

`CN1CCC(C(=O)Nc2n[nH]c3nnc(-c4ccccc4)cc23)CC1`: the inhibition in [1] is 19.2%; in assay [2] it was 6.37%; in assay [3], 4.03%; in assay [4] it was 12.6%; in [5] it was -2.63%; in [6], 2.1%. Moreover, the inhibition stood at 3.3% in [7]; 0.38% in assay [8]; 3.05% in assay [9]; 0.66% in [10]; 3.89% in assay [11]; 3.42% in [12]. Besides, the inhibition in assay [13] was determined as 7.61%; in assay [14], 3.98%; in assay [15], 4.17%; in [16], 7.76%; in assay [17], 4.86%; in [18], 1.63%. Moreover, the inhibition in [19] worked out at 2.13%; in assay [20], 1.35%.

On to `COc1cc2c(cc1Nc1nc(N3CCc4ccccc43)c3cc[nH]c3n1)N(C(=O)CN(C)C)CC2`, for which the inhibition was determined as 0.78% in assay [1]; 5.82% in assay [2]; 25.4% in [3]; 7.66% in assay [4]; 2.32% in assay [5]; 12.9% in assay [6]. In addition, the inhibition in assay [7] was 13.7%; in assay [8] it was 1.41%; in assay [9], 2.14%; in assay [10], -1.37%; in [11], 1.51%; in assay [12], 5.42%. The inhibition in [13] was 10%; in assay [14], 103%; in assay [15], 98.4%; in assay [16] it was 93%; in assay [17], 91%; in assay [18], 72.3%. For the same molecule, the inhibition worked out at 90.3% in assay [19] and 0.83% in assay [20].
